From PubChem BioAssay (EPA / NIEHS)
“And” between values parts separate entries of the source, which are not always exact repeats. Identical values can stand only once. Results filed as inconclusive are left out. Some compounds were tested as several samples or in several runs, with calls that do not always agree. The source made the active and inactive calls. How the source made its calls: active means hit-call score of the fitted dose curve at least 0.9, where 1 is the maximum; inconclusive means response in the unintended direction; inactive means score below 0.9.

What was measured:
[1] = ATG_M_06_XSP1: Attagene TRANS-FACTORIAL Multi-Species (XSP1) HepG2 Assay for M06 Transcription Factor (Internal Marker) (AID 2283790)
Summary of the method: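 Transfected HepG2 multi-reporter system treated 24 h in the presence of 3 nM 6-alpha-fluorotestosterone. The M06 internal marker transcript was quantified by RT-PCR with capillary electrophoresis as a background control, and gain of signal was scored versus DMSO.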

[2] = ATG_M_61_XSP1: Attagene TRANS-FACTORIAL Multi-Species (XSP1) HepG2 Assay for M61 Transcription Factor (Internal Marker) (AID 2283797)
Summary of the method: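 HepG2 cells transiently transfected with multiplexed GAL4-driven reporter units, dosed 24 h with 3 nM 6-alpha-fluorotestosterone present. Reporter mRNA quantified by RT-PCR, 6-FAM labelling, HpaI digestion and capillary electrophoresis; internal-marker background control, gain of signal versus DMSO.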

[3] = ATG_M_32_XSP1: Attagene TRANS-FACTORIAL Multi-Species (XSP1) HepG2 Assay for M32 Transcription Factor (Internal Marker) (AID 2283799)
Summary of the method: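 HepG2 cells transiently transfected with multi-species TRANS reporter units, dosed 24 h with 3 nM 6-alpha-fluorotestosterone present. Internal-marker reporter mRNA quantified by RT-PCR and capillary electrophoresis; positive-direction fit versus DMSO.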

[4] = target: Peroxisome proliferator-activated receptor gamma (Homo sapiens) (UniProt P37231); assay: ATG_hPPARg_XSP1: Attagene TRANS-FACTORIAL Multi-Species (XSP1) HepG2 Assay for human Peroxisome Proliferator-activated Receptor gamma (PPARg) (AID 2283800)
Chain of Peroxisome proliferator-activated receptor gamma (Homo sapiens) (P37231 whole entry, looked up, the tested form may be a part): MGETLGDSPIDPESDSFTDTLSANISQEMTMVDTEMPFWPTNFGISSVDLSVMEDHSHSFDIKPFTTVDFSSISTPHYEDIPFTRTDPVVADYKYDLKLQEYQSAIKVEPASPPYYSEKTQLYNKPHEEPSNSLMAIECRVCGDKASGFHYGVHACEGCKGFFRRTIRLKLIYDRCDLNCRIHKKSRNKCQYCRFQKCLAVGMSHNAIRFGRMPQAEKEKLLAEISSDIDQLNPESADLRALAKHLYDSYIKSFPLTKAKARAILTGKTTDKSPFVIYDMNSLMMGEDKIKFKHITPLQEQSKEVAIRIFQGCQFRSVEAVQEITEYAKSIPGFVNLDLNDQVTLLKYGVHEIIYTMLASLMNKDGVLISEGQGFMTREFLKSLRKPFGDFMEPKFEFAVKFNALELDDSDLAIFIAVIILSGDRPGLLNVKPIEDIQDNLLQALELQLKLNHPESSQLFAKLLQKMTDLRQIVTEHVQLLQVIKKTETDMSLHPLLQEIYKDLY
Summary of the method: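 HepG2 cells transiently transfected with GAL4-UAS reporter units carrying chimeric NR-Gal4 proteins; 3 nM 6-alpha-fluorotestosterone present. After 24 h dosing, reporter mRNA quantified by RT-PCR and capillary electrophoresis; gain of signal relative to DMSO.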

[5] = tested on: zebrafish Peroxisome Proliferator-activated Receptor gamma (PPARg), gene 557037; assay: ATG_zfPPARg_XSP1: Attagene TRANS-FACTORIAL Multi-Species (XSP1) HepG2 Assay for zebrafish Peroxisome Proliferator-activated Receptor gamma (PPARg) (AID 2283801)
Summary of the method: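 HepG2 cells transiently transfected with GAL4-UAS reporter units including a zebrafish PPARg–GAL4 chimera, dosed 24 h with 3 nM 6-alpha-fluorotestosterone present. Reporter mRNA quantified by RT-PCR, FAM labelling, HpaI digestion and capillary electrophoresis; induction versus DMSO.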

[6] = target: mouse Peroxisome Proliferator-activated Receptor gamma (PPARg), Pparg (gene 19016) (UniProt P37238); assay: ATG_mPPARg_XSP1: Attagene TRANS-FACTORIAL Multi-Species (XSP1) HepG2 Assay for mouse Peroxisome Proliferator-activated Receptor gamma (PPARg) (AID 2283802)
Chain of mouse Peroxisome Proliferator-activated Receptor gamma (PPARg), Pparg (gene 19016) (P37238 whole entry, looked up, the tested form may be a part): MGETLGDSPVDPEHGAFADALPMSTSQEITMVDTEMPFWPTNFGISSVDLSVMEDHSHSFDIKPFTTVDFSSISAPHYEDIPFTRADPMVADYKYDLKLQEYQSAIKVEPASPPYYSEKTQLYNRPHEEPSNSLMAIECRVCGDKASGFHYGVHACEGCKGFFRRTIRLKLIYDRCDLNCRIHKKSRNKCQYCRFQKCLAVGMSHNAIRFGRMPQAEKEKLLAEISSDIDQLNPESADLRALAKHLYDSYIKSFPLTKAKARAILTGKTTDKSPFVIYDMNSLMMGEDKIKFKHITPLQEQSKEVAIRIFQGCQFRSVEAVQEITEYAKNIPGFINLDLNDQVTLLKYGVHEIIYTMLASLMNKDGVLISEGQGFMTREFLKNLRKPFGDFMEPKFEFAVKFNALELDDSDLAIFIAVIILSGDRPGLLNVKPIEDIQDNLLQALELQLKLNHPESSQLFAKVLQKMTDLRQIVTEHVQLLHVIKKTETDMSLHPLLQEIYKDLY
Summary of the method: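 HepG2 cells transiently transfected with GAL4-UAS reporter units driven by mouse PPARg–GAL4 chimera; 3 nM 6-alpha-fluorotestosterone present. After 24 h dosing, reporter mRNA quantified by RT-PCR, fluorescent labelling and capillary electrophoresis; gain of signal versus DMSO.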

[7] = target: Nuclear receptor subfamily 1 group I member 2 (Mus musculus) (UniProt O54915); assay: ATG_mPXR_XSP1: Attagene TRANS-FACTORIAL Multi-Species (XSP1) HepG2 Assay for mouse Pregnane X Receptor (PXR) (AID 2283803)
Chain of Nuclear receptor subfamily 1 group I member 2 (Mus musculus) (O54915 whole entry, looked up, the tested form may be a part): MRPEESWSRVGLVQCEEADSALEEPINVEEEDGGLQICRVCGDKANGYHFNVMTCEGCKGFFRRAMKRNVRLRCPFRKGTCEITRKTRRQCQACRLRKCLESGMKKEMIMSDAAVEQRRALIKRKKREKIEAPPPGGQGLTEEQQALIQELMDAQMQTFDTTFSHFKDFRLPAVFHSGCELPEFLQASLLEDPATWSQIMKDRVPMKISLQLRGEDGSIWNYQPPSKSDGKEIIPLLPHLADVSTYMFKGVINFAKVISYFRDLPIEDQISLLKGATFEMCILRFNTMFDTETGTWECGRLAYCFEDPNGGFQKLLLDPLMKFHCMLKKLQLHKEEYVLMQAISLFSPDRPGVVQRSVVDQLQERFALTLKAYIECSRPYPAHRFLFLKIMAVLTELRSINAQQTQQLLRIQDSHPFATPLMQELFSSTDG
Summary of the method: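 Transiently transfected HepG2 cells expressing a receptor-Gal4 chimera drive a GAL4-UAS reporter; 3 nM 6-alpha-fluorotestosterone included. Reporter mRNA read 24 h post-dose by RT-PCR and capillary electrophoresis; gain of signal relative to DMSO.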

[8] = target: human Thyroid hormone Receptor alpha (TRa), THRA (gene 7067) (UniProt P10827); assay: ATG_hTRa_XSP1: Attagene TRANS-FACTORIAL Multi-Species (XSP1) HepG2 Assay for human Thyroid hormone Receptor alpha (TRa) (AID 2283805)
Chain of human Thyroid hormone Receptor alpha (TRa), THRA (gene 7067) (P10827 whole entry, looked up, the tested form may be a part): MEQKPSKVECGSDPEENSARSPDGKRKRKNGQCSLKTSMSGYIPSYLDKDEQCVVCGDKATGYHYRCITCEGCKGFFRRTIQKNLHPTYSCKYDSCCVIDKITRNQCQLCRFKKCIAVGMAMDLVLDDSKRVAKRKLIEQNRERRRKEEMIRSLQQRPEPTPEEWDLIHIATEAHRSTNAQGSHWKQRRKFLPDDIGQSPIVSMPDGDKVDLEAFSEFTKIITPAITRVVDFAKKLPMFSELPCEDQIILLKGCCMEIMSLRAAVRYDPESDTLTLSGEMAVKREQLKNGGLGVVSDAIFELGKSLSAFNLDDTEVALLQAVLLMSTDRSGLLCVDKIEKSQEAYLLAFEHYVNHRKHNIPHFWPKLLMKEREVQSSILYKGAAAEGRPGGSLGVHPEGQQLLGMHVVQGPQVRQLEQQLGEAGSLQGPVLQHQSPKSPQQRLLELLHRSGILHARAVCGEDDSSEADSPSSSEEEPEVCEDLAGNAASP
Summary of the method: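 HepG2 cells transiently transfected with GAL4-UAS reporter units expressing chimeric NR-Gal4 proteins, dosed 24 hours with 3 nM 6-alpha-fluorotestosterone present. Reporter mRNA measured by RT-PCR and capillary electrophoresis; gain of signal fitted versus DMSO.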

[9] = tested on: turtle Thyroid Hormone Receptor, alpha (TRa), gene 101949057; assay: ATG_trTRa_XSP1: Attagene TRANS-FACTORIAL Multi-Species (XSP1) HepG2 Assay for turtle Thyroid Hormone Receptor, alpha (TRa) (AID 2283806)
Summary of the method: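 HepG2 cells transiently transfected with GAL4-UAS reporter units and chimeric receptor-Gal4 constructs, with 3 nM 6-alpha-fluorotestosterone present. Reporter mRNA was quantified 24 h after dosing by RT-PCR, 6-FAM labelling and capillary electrophoresis; gain of signal versus DMSO.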

[10] = target: zebrafish Thyroid Hormone Receptor alpha (TRa), thraa (gene 30670) (UniProt Q98867); assay: ATG_zfTRa_XSP1: Attagene TRANS-FACTORIAL Multi-Species (XSP1) HepG2 Assay for zebrafish Thyroid Hormone Receptor alpha (TRa) (AID 2283807)
Chain of zebrafish Thyroid Hormone Receptor alpha (TRa), thraa (gene 30670) (Q98867 whole entry, looked up, the tested form may be a part): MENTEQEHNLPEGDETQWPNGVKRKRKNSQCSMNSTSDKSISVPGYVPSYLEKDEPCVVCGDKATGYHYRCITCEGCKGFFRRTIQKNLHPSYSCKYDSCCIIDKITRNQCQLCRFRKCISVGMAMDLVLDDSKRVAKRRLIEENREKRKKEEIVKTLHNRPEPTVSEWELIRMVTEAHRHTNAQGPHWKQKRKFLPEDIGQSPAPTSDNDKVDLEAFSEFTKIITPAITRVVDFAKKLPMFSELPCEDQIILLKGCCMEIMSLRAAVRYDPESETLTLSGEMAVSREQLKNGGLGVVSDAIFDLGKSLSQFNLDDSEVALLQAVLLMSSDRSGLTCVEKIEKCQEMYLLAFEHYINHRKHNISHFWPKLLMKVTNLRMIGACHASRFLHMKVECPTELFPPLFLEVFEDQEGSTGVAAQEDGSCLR
Summary of the method: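 HepG2 cells transiently transfected with GAL4-UAS reporter units including a zebrafish TRa–Gal4 chimera, dosed 24 h with 3 nM 6-alpha-fluorotestosterone present. Reporter mRNA quantified by RT-PCR and capillary electrophoresis; gain versus DMSO.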

[11] = target: human Thyroid hormone Receptor beta (TRb), THRB (gene 7068) (UniProt P10828); assay: ATG_hTRb_XSP1: Attagene TRANS-FACTORIAL Multi-Species (XSP1) HepG2 Assay for human Thyroid hormone Receptor beta (TRb) (AID 2283808)
Chain of human Thyroid hormone Receptor beta (TRb), THRB (gene 7068) (P10828 whole entry, looked up, the tested form may be a part): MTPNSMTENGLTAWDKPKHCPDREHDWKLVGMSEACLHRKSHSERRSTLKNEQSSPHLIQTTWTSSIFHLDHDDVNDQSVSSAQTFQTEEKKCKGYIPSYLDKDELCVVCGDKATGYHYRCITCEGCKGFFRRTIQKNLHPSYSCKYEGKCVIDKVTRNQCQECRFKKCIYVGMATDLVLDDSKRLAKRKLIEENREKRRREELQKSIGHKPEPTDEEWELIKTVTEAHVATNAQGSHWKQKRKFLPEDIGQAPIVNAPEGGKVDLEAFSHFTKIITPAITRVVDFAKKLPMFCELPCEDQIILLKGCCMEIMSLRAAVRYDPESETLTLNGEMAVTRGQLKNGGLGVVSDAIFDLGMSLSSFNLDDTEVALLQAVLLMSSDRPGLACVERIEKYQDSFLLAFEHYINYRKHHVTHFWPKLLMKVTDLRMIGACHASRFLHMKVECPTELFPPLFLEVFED
Summary of the method: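 HepG2 cells transiently transfected with reporter units driving GAL4-UAS reporters for chimeric NR-Gal4 proteins; 24 h chemical exposure with 3 nM 6-alpha-fluorotestosterone present. Reporter mRNA quantified by RT-PCR and capillary electrophoresis, gain of signal versus DMSO.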

[12] = target: zebrafish Thyroid Hormone Receptor beta (TRb), thrb (gene 30607) (UniProt Q9PVE4); assay: ATG_zfTRb_XSP1: Attagene TRANS-FACTORIAL Multi-Species (XSP1) HepG2 Assay for zebrafish Thyroid Hormone Receptor beta (TRb) (AID 2283809)
Chain of zebrafish Thyroid Hormone Receptor beta (TRb), thrb (gene 30607) (Q9PVE4 whole entry, looked up, the tested form may be a part): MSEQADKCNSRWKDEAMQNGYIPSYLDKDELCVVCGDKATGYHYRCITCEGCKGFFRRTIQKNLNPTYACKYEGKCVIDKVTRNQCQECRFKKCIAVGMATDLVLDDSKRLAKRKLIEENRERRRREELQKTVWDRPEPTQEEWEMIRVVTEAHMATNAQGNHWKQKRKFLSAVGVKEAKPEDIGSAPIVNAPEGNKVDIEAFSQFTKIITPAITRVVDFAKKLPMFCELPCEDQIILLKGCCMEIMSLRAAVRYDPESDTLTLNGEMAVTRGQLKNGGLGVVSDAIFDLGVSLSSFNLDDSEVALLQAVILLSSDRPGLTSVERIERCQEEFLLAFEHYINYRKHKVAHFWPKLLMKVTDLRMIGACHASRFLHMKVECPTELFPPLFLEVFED
Summary of the method: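 HepG2 cells transiently transfected with multiplexed GAL4-UAS reporter units expressing chimeric zebrafish TRb–Gal4. Dosed 24 h with 3 nM 6-alpha-fluorotestosterone present; reporter mRNA measured by RT-PCR, HpaI digestion and capillary electrophoresis; gain of signal versus DMSO.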

[13] = ATG_XTT_Cytotoxicity_XSP1: Cytotoxicity Assessment in the Attagene TRANS-FACTORIAL Multi-Species (XSP1) HepG2 Assay (AID 2283810)
Summary of the method: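 XTT viability readout taken at 24 hours post-dosing in HepG2 liver cells co-treated with 3 nM 6-alpha-fluorotestosterone. Signal loss relative to DMSO controls reflects cytotoxicity.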

[14] = ATG_M_06_XSP2: Attagene TRANS-FACTORIAL Multi-Species (XSP2) HepG2 Assay for M06 Transcription Factor (Internal Marker) (AID 2283811);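 further: hits are increases in signal above the DMSO baseline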
Summary of the method: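 HepG2, multiplexed reporter transfection; 24 h dosing; AR stimulated with 3 nM 6-alpha-fluorotestosterone + 1.5 nM norgestrel; RNA → RT-PCR → 6-FAM primer extension → HpaI → CE. Positive direction vs DMSO.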

[15] = tested on: turtle Estrogen Receptor (ERa), gene 101933533; assay: ATG_trERa_XSP2: Attagene TRANS-FACTORIAL Multi-Species (XSP2) HepG2 Assay for turtle Estrogen Receptor (ERa) (AID 2283812);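 further: human HepG2 liver cells transiently expressing turtle ERa-Gal4 chimeric receptor; actives raise reporter signal above DMSO so AC50 reflects agonist activity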
Summary of the method: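 HepG2 cells transiently transfected with GAL4-UAS reporter units expressing turtle ERa-Gal4 chimera. Reporter mRNA measured after 24 h dosing by RT-PCR, fluorescent labelling and capillary electrophoresis; gain of signal fitted versus DMSO.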

[16] = target: Estrogen receptor beta (Homo sapiens) (UniProt Q92731); assay: ATG_hERb_XSP2: Attagene TRANS-FACTORIAL Multi-Species (XSP2) HepG2 Assay for human Estrogen Receptor (ERb) (AID 2283813);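 further: actives raise reporter mRNA above DMSO so AC50 reflects agonist induction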
Chain of Estrogen receptor beta (Homo sapiens) (Q92731 whole entry, looked up, the tested form may be a part): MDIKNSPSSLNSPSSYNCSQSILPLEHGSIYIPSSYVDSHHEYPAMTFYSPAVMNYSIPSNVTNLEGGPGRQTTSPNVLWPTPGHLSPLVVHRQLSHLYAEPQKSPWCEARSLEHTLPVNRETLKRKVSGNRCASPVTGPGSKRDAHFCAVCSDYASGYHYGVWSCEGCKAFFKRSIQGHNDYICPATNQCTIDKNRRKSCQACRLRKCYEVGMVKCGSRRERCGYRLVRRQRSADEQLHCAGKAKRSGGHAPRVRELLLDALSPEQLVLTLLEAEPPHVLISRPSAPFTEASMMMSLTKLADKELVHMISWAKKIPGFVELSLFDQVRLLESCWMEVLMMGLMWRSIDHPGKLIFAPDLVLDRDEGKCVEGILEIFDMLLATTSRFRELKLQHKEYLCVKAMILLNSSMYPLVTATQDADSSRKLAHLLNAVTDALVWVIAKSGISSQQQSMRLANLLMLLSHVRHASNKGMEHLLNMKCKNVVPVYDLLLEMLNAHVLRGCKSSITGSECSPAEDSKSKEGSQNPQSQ
Summary of the method: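 HepG2 cells transiently transfected with GAL4-UAS reporter units and chimeric human ERb-Gal4, 24 h exposure. Reporter mRNA quantified by RT-PCR with FAM labelling, HpaI digestion and capillary electrophoresis; gain of signal versus DMSO.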

[17] = target: GAL4 Transcription Factor (Internal Marker), GAL4 (gene 855828) (UniProt P04386); assay: ATG_GAL4_XSP2: Attagene TRANS-FACTORIAL Multi-Species (XSP2) HepG2 Assay for GAL4 Transcription Factor (Internal Marker) (AID 2283814);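 further: GAL4 reporter mRNA background control in MRTU transfected cells not a receptor target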
Summary of the method: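 HepG2 cells transiently transfected with GAL4-UAS reporter units, stimulated with 3 nM 6-alpha-fluorotestosterone plus 1.5 nM norgestrel, dosed 24 h. Reporter mRNA by RT-PCR/capillary electrophoresis; gain-of-signal fit versus DMSO, background control.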

[18] = ATG_M_19_XSP1: Attagene TRANS-FACTORIAL Multi-Species (XSP1) HepG2 Assay for M19 Transcription Factor (Internal Marker) (AID 2283798)
Summary of the method: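 HepG2 cells transiently transfected with multiplexed GAL4-UAS reporter units, dosed 24 h with 3 nM 6-alpha-fluorotestosterone present for partial AR stimulation. Reporter mRNA measured by RT-PCR with capillary electrophoresis; gain-of-signal fitted relative to DMSO.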

[19] = target: frog Thyroid hormone Receptor alpha (TRa), thra-a (gene 397942) (UniProt P15204); assay: ATG_frTRa_XSP1: Attagene TRANS-FACTORIAL Multi-Species (XSP1) HepG2 Assay for frog Thyroid hormone Receptor alpha (TRa) (AID 2283804)
Chain of frog Thyroid hormone Receptor alpha (TRa), thra-a (gene 397942) (P15204 whole entry, looked up, the tested form may be a part): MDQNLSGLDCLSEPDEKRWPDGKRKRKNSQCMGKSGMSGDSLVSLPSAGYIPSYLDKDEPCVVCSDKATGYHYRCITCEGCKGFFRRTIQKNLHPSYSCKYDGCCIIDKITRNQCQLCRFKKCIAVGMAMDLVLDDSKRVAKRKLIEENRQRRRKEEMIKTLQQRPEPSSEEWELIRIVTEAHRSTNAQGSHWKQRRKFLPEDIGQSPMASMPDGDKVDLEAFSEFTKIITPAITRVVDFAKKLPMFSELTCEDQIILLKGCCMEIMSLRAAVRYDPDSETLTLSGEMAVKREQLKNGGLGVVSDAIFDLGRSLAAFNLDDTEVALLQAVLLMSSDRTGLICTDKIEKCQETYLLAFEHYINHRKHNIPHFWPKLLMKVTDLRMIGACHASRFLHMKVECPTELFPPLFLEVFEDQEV
Summary of the method: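 HepG2 cells transiently transfected with frog TRa-GAL4 chimeric reporter units, dosed 24 hr with 3 nM 6-alpha-fluorotestosterone present; reporter mRNA quantified by RT-PCR, fluorescent labelling and capillary electrophoresis, gain of signal versus DMSO.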

[20] = tested on: turtle Androgen Receptor (AR), gene 101947425; assay: ATG_trAR_XSP2: Attagene TRANS-FACTORIAL Multi-Species (XSP2) HepG2 Assay for turtle Androgen Receptor (AR) (AID 2283815)
Summary of the method: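 HepG2 cells transiently transfected with GAL4-UAS reporter units for chimeric NR-Gal4 receptors; 24 h dosing in presence of 3 nM 6-alpha-fluorotestosterone and 1.5 nM norgestrel. Reporter mRNA by RT-PCR and capillary electrophoresis, gain of signal versus DMSO.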

Measured: AC50

COP(=S)(OC)Oc1ccc(SC)c(C)c1
inactive: [1] | [2] | [3] | [5] | [8] | [9] | [10] | [11] | [12] | [13] | [14] | [16] | [17]
active: [4] 22.5 µM | [6] 41.5 µM | [7] 8.91 µM | [15] 5.17 µM

CCCN(CCOc1c(Cl)cc(Cl)cc1Cl)C(=O)n1ccnc1
inactive: [18] | [3] | [5] | [8] | [9] | [10] | [11] | [14] | [15] | [16]
active: [4] 33.4 µM | [6] 15.8 µM | [7] 0.11 µM | [13] 100 µM

CCCN(CCC)c1c([N+](=O)[O-])cc(C(F)(F)F)cc1[N+](=O)[O-]
active: [4] 27.1 µM | [6] 35.1 µM | [7] 2.85 µM
inactive: [1] | [2] | [5] | [9] | [10] | [11] | [12] | [13] | [14] | [15] | [17]

CC1(C)C(C=C(Cl)Cl)C1C(=O)OC(C#N)c1ccc(F)c(Oc2ccccc2)c1 (stereo not drawn)
active: [4] 11.1 µM | [6] 9.66 µM | [7] 0.436 µM
inactive: [1] | [2] | [5] | [19] | [8] | [9] | [10] | [11] | [12] | [13] | [15] | [17] | [20]

O=C(O)C(F)(F)C(F)(F)C(F)(F)C(F)(F)C(F)(F)C(F)(F)C(F)(F)F
active: [15] 35.5 µM | [16] 38.4 µM
inactive: [14]

Oc1cc(Cl)ccc1Oc1ccc(Cl)cc1Cl
active: [4] 9.39 µM | [6] 11.1 µM | [7] 14.4 µM | [8] 7.06 µM | [9] 11.1 µM | [10] 14 µM | [13] 100 µM | [17] 15.8 µM
inactive: [1] | [2] | [3] | [5] | [19] | [11] | [12] | [14] | [15]

CCOCN(C(=O)CCl)c1c(C)cccc1CC
inactive: [18] | [13]
active: [4] 0.727 µM | [6] 1.89 µM | [7] 4 µM

COP(=S)(OC)Oc1ccc([N+](=O)[O-])cc1
inactive: [16] | [17]
active: [15] 29.6 µM and 23.1 µM | [16] 26.8 µM

CC(C)(C)C(O)/C(=C\c1ccc(Cl)cc1Cl)n1cncn1 (stereo not drawn)
active: [16] 8.38 µM
inactive: [14] | [15] | [16]

O=S(=O)(O)C(F)(F)C(F)(F)C(F)(F)C(F)(F)C(F)(F)C(F)(F)C(F)(F)C(F)(F)F
active: [6] 73.1 µM | [7] 57.9 µM | [10] 140 µM | [13] 154 µM
inactive: [18] | [3] | [12] | [14] | [15]

O=S1OCC2C(CO1)C1(Cl)C(Cl)=C(Cl)C2(Cl)C1(Cl)Cl (stereo not drawn)
active: [7] 0.512 µM | [15] 2.06 µM
inactive: [1] | [2] | [18] | [4] | [6] | [8] | [9] | [10] | [11] | [12] | [13] | [14]

Oc1ccc(Cl)cc1Cc1ccccc1
inactive: [1] | [2] | [5] | [7] | [19] | [8] | [9] | [10] | [11] | [12] | [13] | [14] | [15] | [16] | [17]
active: [6] 10.1 µM
